From the supplement of paper PMC4466140

Key:
Assay in all cases: SPOT peptide array binding signal intensity (averaged, normalized) (arbitrary units (background-subtracted, floor 0; scale differs between SH3 domains)); higher = stronger binding of the SH3 domain to the peptide
AgAbp1 = target: AgAbp1
Procedure, shortened: (§1)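 Cellulose membranes carried synthetic 15-mer peptides with cysteines swapped for serines. These were incubated overnight at 4°C with 10 μg/ml of GST-fused SH3 domains from four yeast species in TBS-based blocking buffer. Binding signal, detected with anti-GST antibody and quantified in Genespotter, is the normalized, background-subtracted spot intensity averaged over replicates, in arbitrary units specific to each domain.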

AgBbc1 = target: AgBbc1
Procedure, shortened: as §1

AgBem1-D1 = target: AgBem1-D1
Procedure, shortened: as §1

AgBzz1-D1 = target: AgBzz1-D1
Procedure, shortened: as §1

AgBzz1-D2 = target: AgBzz1-D2
Procedure, shortened: as §1

AgCyk3 = target: AgCyk3
Procedure, shortened: as §1

AgFus1 = target: AgFus1
Procedure, shortened: as §1

AgHof1 = target: AgHof1
Procedure, shortened: as §1

AgHse1 = target: AgHse1
Procedure, shortened: as §1

AgLsb1 = target: AgLsb1
Procedure, shortened: as §1

AgLsb4 = target: AgLsb4
Procedure, shortened: as §1

AgMyo5 = target: AgMyo5
Procedure, shortened: as §1

AgNbp2 = target: AgNbp2
Procedure, shortened: as §1

AgRvs167 = target: AgRvs167
Procedure, shortened: as §1

AgSho1 = target: AgSho1
Procedure, shortened: as §1

AgSla1-D1-D2 = target: AgSla1-D1-D2
Procedure, shortened: as §1

AgSla1-D3 = target: AgSla1-D3
Procedure, shortened: as §1

CaAbp1-D1 = target: CaAbp1-D1
Procedure, shortened: as §1

CaAbp1-D2 = target: CaAbp1-D2
Procedure, shortened: as §1

CaBbc1 = target: CaBbc1
Procedure, shortened: as §1

CaBem1-D1 = target: CaBem1-D1
Procedure, shortened: as §1

CaBzz1-D1 = target: CaBzz1-D1
Procedure, shortened: as §1

CaBzz1-D2 = target: CaBzz1-D2
Procedure, shortened: as §1

CaCyk3 = target: CaCyk3
Procedure, shortened: as §1

CaFus1 = target: CaFus1
Procedure, shortened: as §1

CaHof1 = target: CaHof1
Procedure, shortened: as §1

CaHse1 = target: CaHse1
Procedure, shortened: as §1

CaLsb1 = target: CaLsb1
Procedure, shortened: as §1

CaLsb4 = target: CaLsb4
Procedure, shortened: as §1

CaMyo5 = target: CaMyo5
Procedure, shortened: as §1

CaNbp2 = target: CaNbp2
Procedure, shortened: as §1

CaRvs167 = target: CaRvs167
Procedure, shortened: as §1

CaRvs167-3 = target: CaRvs167-3
Procedure, shortened: as §1

CaSho1 = target: CaSho1
Procedure, shortened: as §1

CaSla1-D1-D2 = target: CaSla1-D1-D2
Procedure, shortened: as §1

CaSla1-D3 = target: CaSla1-D3
Procedure, shortened: as §1

ScAbp1 = target: ScAbp1
Procedure, shortened: as §1

ScBbc1 = target: ScBbc1
Procedure, shortened: as §1

ScBem1-D1 = target: ScBem1-D1
Procedure, shortened: as §1

ScBzz1-D1 = target: ScBzz1-D1
Procedure, shortened: as §1

ScBzz1-D2 = target: ScBzz1-D2
Procedure, shortened: as §1

ScCyk3 = target: ScCyk3
Procedure, shortened: as §1

ScFus1 = target: ScFus1
Procedure, shortened: as §1

ScHof1 = target: ScHof1
Procedure, shortened: as §1

ScHse1 = target: ScHse1
Procedure, shortened: as §1

ScLsb1 = target: ScLsb1
Procedure, shortened: as §1

ScLsb2 = target: ScLsb2
Procedure, shortened: as §1

ScLsb3 = target: ScLsb3
Procedure, shortened: as §1

ScLsb4 = target: ScLsb4
Procedure, shortened: as §1

ScMyo3 = target: ScMyo3
Procedure, shortened: as §1

ScMyo5 = target: ScMyo5
Procedure, shortened: as §1

ScNbp2 = target: ScNbp2
Procedure, shortened: as §1

ScPex13 = target: ScPex13
Procedure, shortened: as §1

ScRvs167 = target: ScRvs167
Procedure, shortened: as §1

ScSho1 = target: ScSho1
Procedure, shortened: as §1

ScSla1-D1-D2 = target: ScSla1-D1-D2
Procedure, shortened: as §1

ScSla1-D3 = target: ScSla1-D3
Procedure, shortened: as §1

SpAbp1-D1 = target: SpAbp1-D1
Procedure, shortened: as §1

SpBbc1 = target: SpBbc1
Procedure, shortened: as §1

SpBzz1-D1 = target: SpBzz1-D1
Procedure, shortened: as §1

SpBzz1-D2 = target: SpBzz1-D2
Procedure, shortened: as §1

SpCyk3 = target: SpCyk3
Procedure, shortened: as §1

SpHof1 = target: SpHof1
Procedure, shortened: as §1

SpHof1-2 = target: SpHof1-2
Procedure, shortened: as §1

SpHof1-3 = target: SpHof1-3
Procedure, shortened: as §1

SpHse1 = target: SpHse1
Procedure, shortened: as §1

SpLsb1 = target: SpLsb1
Procedure, shortened: as §1

SpLsb4 = target: SpLsb4
Procedure, shortened: as §1

SpMyo1 = target: SpMyo1
Procedure, shortened: as §1

SpNbp2 = target: SpNbp2
Procedure, shortened: as §1

SpPex13 = target: SpPex13
Procedure, shortened: as §1

SpRvs167 = target: SpRvs167
Procedure, shortened: as §1

SpSla1-D1-D2 = target: SpSla1-D1-D2
Procedure, shortened: as §1

SpSla1-D3 = target: SpSla1-D3
Procedure, shortened: as §1

GATNNAPTLPKRKNP
SPOT peptide array binding signal intensity (AgAbp1): 94.5
SPOT peptide array binding signal intensity (AgBbc1): 80.5
SPOT peptide array binding signal intensity (AgBem1-D1): 15
SPOT peptide array binding signal intensity (AgBzz1-D1): 60.2
SPOT peptide array binding signal intensity (AgBzz1-D2): 21
SPOT peptide array binding signal intensity (AgCyk3): ≤ 0
SPOT peptide array binding signal intensity (AgFus1): 15.5
SPOT peptide array binding signal intensity (AgHof1): 32.9
SPOT peptide array binding signal intensity (AgHse1): ≤ 0
SPOT peptide array binding signal intensity (AgLsb1): 11.4
SPOT peptide array binding signal intensity (AgLsb4): 2730
SPOT peptide array binding signal intensity (AgMyo5): ≤ 0
SPOT peptide array binding signal intensity (AgNbp2): 7.25
SPOT peptide array binding signal intensity (AgRvs167): 47.3
SPOT peptide array binding signal intensity (AgSho1): 3.75
SPOT peptide array binding signal intensity (AgSla1-D1-D2): 7
SPOT peptide array binding signal intensity (AgSla1-D3): 0.75
SPOT peptide array binding signal intensity (CaAbp1-D1): 131
SPOT peptide array binding signal intensity (CaAbp1-D2): 155
SPOT peptide array binding signal intensity (CaBbc1): 532
SPOT peptide array binding signal intensity (CaBem1-D1): 6
SPOT peptide array binding signal intensity (CaBzz1-D1): 232
SPOT peptide array binding signal intensity (CaBzz1-D2): ≤ 0
SPOT peptide array binding signal intensity (CaCyk3): 2.75
SPOT peptide array binding signal intensity (CaFus1): ≤ 0
SPOT peptide array binding signal intensity (CaHof1): 1.25
SPOT peptide array binding signal intensity (CaHse1): 2.25
SPOT peptide array binding signal intensity (CaLsb1): 0.5
SPOT peptide array binding signal intensity (CaLsb4): 4150
SPOT peptide array binding signal intensity (CaMyo5): 3
SPOT peptide array binding signal intensity (CaNbp2): ≤ 0
SPOT peptide array binding signal intensity (CaRvs167): 125
SPOT peptide array binding signal intensity (CaRvs167-3): 3.25
SPOT peptide array binding signal intensity (CaSho1): ≤ 0
SPOT peptide array binding signal intensity (CaSla1-D1-D2): 47
SPOT peptide array binding signal intensity (CaSla1-D3): ≤ 0
SPOT peptide array binding signal intensity (ScAbp1): 120
SPOT peptide array binding signal intensity (ScBbc1): 7.12
SPOT peptide array binding signal intensity (ScBem1-D1): ≤ 0
SPOT peptide array binding signal intensity (ScBzz1-D1): 10.5
SPOT peptide array binding signal intensity (ScBzz1-D2): 12.5
SPOT peptide array binding signal intensity (ScCyk3): ≤ 0
SPOT peptide array binding signal intensity (ScFus1): 6.5
SPOT peptide array binding signal intensity (ScHof1): 0.25
SPOT peptide array binding signal intensity (ScHse1): 27.2
SPOT peptide array binding signal intensity (ScLsb1): 242
SPOT peptide array binding signal intensity (ScLsb2): 3.5
SPOT peptide array binding signal intensity (ScLsb3): 4610
SPOT peptide array binding signal intensity (ScLsb4): 2740
SPOT peptide array binding signal intensity (ScMyo3): ≤ 0
SPOT peptide array binding signal intensity (ScMyo5): ≤ 0
SPOT peptide array binding signal intensity (ScNbp2): 4.5
SPOT peptide array binding signal intensity (ScPex13): 182
SPOT peptide array binding signal intensity (ScRvs167): 960
SPOT peptide array binding signal intensity (ScSho1): ≤ 0
SPOT peptide array binding signal intensity (ScSla1-D1-D2): 20.8
SPOT peptide array binding signal intensity (ScSla1-D3): ≤ 0
SPOT peptide array binding signal intensity (SpAbp1-D1): 102
SPOT peptide array binding signal intensity (SpBbc1): 1
SPOT peptide array binding signal intensity (SpBzz1-D1): 286
SPOT peptide array binding signal intensity (SpBzz1-D2): 0.25
SPOT peptide array binding signal intensity (SpCyk3): ≤ 0
SPOT peptide array binding signal intensity (SpHof1): 2.75
SPOT peptide array binding signal intensity (SpHof1-2): 0.625
SPOT peptide array binding signal intensity (SpHof1-3): 65.5
SPOT peptide array binding signal intensity (SpHse1): 11
SPOT peptide array binding signal intensity (SpLsb1): 118
SPOT peptide array binding signal intensity (SpLsb4): 6350
SPOT peptide array binding signal intensity (SpMyo1): ≤ 0
SPOT peptide array binding signal intensity (SpNbp2): 2
SPOT peptide array binding signal intensity (SpPex13): 3.5
SPOT peptide array binding signal intensity (SpRvs167): 1270
SPOT peptide array binding signal intensity (SpSla1-D1-D2): 7
SPOT peptide array binding signal intensity (SpSla1-D3): 15

NMLKKKPLKKPLKRF
SPOT peptide array binding signal intensity (AgAbp1): 2990
SPOT peptide array binding signal intensity (AgBbc1): 12.5
SPOT peptide array binding signal intensity (AgBem1-D1): 382
SPOT peptide array binding signal intensity (AgBzz1-D1): 48
SPOT peptide array binding signal intensity (AgBzz1-D2): 48
SPOT peptide array binding signal intensity (AgCyk3): 1
SPOT peptide array binding signal intensity (AgFus1): 450
SPOT peptide array binding signal intensity (AgHof1): 75
SPOT peptide array binding signal intensity (AgHse1): 924
SPOT peptide array binding signal intensity (AgLsb1): 1
SPOT peptide array binding signal intensity (AgLsb4): 84
SPOT peptide array binding signal intensity (AgMyo5): ≤ 0
SPOT peptide array binding signal intensity (AgNbp2): 275
SPOT peptide array binding signal intensity (AgRvs167): 6.17
SPOT peptide array binding signal intensity (AgSho1): 363
SPOT peptide array binding signal intensity (AgSla1-D1-D2): 415
SPOT peptide array binding signal intensity (AgSla1-D3): 10
SPOT peptide array binding signal intensity (CaAbp1-D1): 2870
SPOT peptide array binding signal intensity (CaAbp1-D2): 4760
SPOT peptide array binding signal intensity (CaBbc1): 98.5
SPOT peptide array binding signal intensity (CaBem1-D1): 268
SPOT peptide array binding signal intensity (CaBzz1-D1): 208
SPOT peptide array binding signal intensity (CaBzz1-D2): 225
SPOT peptide array binding signal intensity (CaCyk3): 18
SPOT peptide array binding signal intensity (CaFus1): 2320
SPOT peptide array binding signal intensity (CaHof1): ≤ 0
SPOT peptide array binding signal intensity (CaHse1): 226
SPOT peptide array binding signal intensity (CaLsb1): 4.5
SPOT peptide array binding signal intensity (CaLsb4): 506
SPOT peptide array binding signal intensity (CaMyo5): 27.5

PLQSKIPMLPSRRTM
SPOT peptide array binding signal intensity (SpBzz1-D2): 2
SPOT peptide array binding signal intensity (SpCyk3): 16
SPOT peptide array binding signal intensity (SpHof1): 61.2
SPOT peptide array binding signal intensity (SpHof1-2): 76.2
SPOT peptide array binding signal intensity (SpHof1-3): 108
SPOT peptide array binding signal intensity (SpHse1): 272
SPOT peptide array binding signal intensity (SpLsb1): 612
SPOT peptide array binding signal intensity (SpLsb4): 5580
SPOT peptide array binding signal intensity (SpMyo1): 61.5
SPOT peptide array binding signal intensity (SpNbp2): 118
SPOT peptide array binding signal intensity (SpPex13): 224
SPOT peptide array binding signal intensity (SpRvs167): 2200
SPOT peptide array binding signal intensity (SpSla1-D1-D2): 68
SPOT peptide array binding signal intensity (SpSla1-D3): 173
